rCAG RNA binder: binds r(CAG) RNA repeats. r(CAG) RNA repeat, TO-PRO-1 dye displacement fluorescence. inhibition, % at 3 µM. actives 1.3% (n = 370,000). AID 651821;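 active = inhibition above the plate cutoff, the mean of all test compounds on that plate plus 3 SD, cut at about 35% in these data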;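 also: 0% = DMSO alone and 100% = 100 µM mitoxantrone as full dye displacement; higher means more dye released from RNA so lower well fluorescence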
NR3A LBD binder: NR3A (human) ligand-binding domain modulation; Tm shift relative to glycine control, % at 25 µM; AID 1259313; NR3A LBD differential scanning fluorimetry, Tm shift; 0% = protein alone, 100% = glycine-bound protein; actives 2.5% (n = 340,000);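 active = melting temperature shift of at least 10% of the positive control shift, at one fixed dose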
ADAM10 inh: ADAM10 inhibition, QFRET primary screen; recombinant ADAM10, EDANS/DABCYL FRET peptide cleavage, 3 h; inhibition, % at 7 µM; actives 0.62% (n = 370,000); AID 720582;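 active = inhibition above a per-campaign cutoff equal to the mean of compounds falling between control-based bounds plus 3 SD, cut at about 20% in these data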;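 also: 0% = DMSO wells while the 100% control is not disclosed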
AHR activator: activates the human aryl hydrocarbon receptor | AID 2796 | AHR-responsive luciferase reporter cells, luminescence | P35869 | activation, % at 5 µM | actives 2.5% (n = 320,000); in the data active = activation above about 47%;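 also: 0% = vehicle wells and 100% = reference agonist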
ADAM17 inh: inhibitors of human ADAM17 | inhibition, % at 6.95 µM | P78536 | recombinant ADAM17, EDANS/DABCYL FRET peptide cleavage | actives 0.83% (n = 370,000);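 active = inhibition above the mean of compounds lying between control limits plus 3 SD, set per campaign, cut at about 8.5% in these data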;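 also: 0% = DMSO-only wells as the low control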
Target sequence (P78536 215-824 limits assumed): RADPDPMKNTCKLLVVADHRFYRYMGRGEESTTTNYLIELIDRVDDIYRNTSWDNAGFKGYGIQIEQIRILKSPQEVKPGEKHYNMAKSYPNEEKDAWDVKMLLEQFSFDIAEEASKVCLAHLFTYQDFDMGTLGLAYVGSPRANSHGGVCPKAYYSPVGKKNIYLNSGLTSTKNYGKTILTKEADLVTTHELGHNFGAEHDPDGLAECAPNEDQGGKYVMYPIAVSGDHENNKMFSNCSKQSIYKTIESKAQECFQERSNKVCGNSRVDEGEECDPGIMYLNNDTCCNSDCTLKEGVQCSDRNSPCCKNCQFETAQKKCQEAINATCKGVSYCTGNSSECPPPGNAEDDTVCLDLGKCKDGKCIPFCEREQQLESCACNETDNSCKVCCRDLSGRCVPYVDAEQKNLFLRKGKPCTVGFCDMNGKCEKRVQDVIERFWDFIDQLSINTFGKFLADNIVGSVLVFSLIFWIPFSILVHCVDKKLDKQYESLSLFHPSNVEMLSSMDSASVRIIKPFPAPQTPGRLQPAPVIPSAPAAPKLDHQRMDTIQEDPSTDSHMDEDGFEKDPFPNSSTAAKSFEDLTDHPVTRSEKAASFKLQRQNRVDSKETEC
KLK7 zymogen act: proKLK7 (human) activation, primary screen; P49862; activation, % at 7 µM; purified proKLK7, EDANS-DABCYL substrate fluorescence; 100% is mature enzyme control, 0% vehicle; AID 652039; actives 0.9% (n = 370,000);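 active = activation above the mean of all tested compounds plus 3 SD, computed per campaign excluding outliers beyond control limits, cut at about 13% in these data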
* hit, by the source's call; i = inactive; nt = no result given. Hits are enriched below; roughly 7% of the tested compounds scored in any of these assays.

SMILES | rCAG RNA binder | NR3A LBD binder | ADAM10 inh | AHR activator | ADAM17 inh | KLK7 zymogen act
COc1ccc(NC(=O)Nc2nnc(-c3ccccc3SCc3ccccc3)s2)cc1 | 11.0 | 21.8* | -0.2 | 51.1* | -1.5 | -1.2
CC1(C)Nc2ccccc2N(CCC(=O)N2CCOCC2)C1=O | -1.6 | 12.5* | -3.0 | -0.6 | -2.5 | -0.7
Cc1ccccc1N=Nc1c(N)[nH]n(-c2ccccc2)c1=O | 10.0 | nt | 3.7 | nt | 2.8 | -0.1
COc1ccc(NC(=O)/C(C#N)=C\c2ccc(-c3cc(C(=O)O)ccc3C)o2)cc1 | 59.4* | 0.5 | -1.9 | -4.1 | -0.9 | -0.3
C(#CCN1CCCC1)CC(c1ccccc1)c1ccccc1 | -8.5 | -4.8 | -3.6 | 2.6 | -1.9 | -0.5
Cc1nc2c(-c3ccc(Cl)cc3)cnn2c2c1CCC2 | 3.3 | -8.6 | -11.4 | 74.5* | -4.0 | -4.9
CCNC(=O)Nc1ccc2c(c1)C(=O)N(C)[C@H]1CC[C@H](CC(=O)N[C@H](C)c3ccccc3)O[C@@H]1CO2 | 0.1 | nt | 15.5 | nt | -6.9 | 0.3
COc1ccccc1-c1noc(-c2ccccc2C(=O)Nc2ccccc2)n1 | -2.0 | -1.3 | 2.4 | 47.1* | -5.0 | 0.2
CCN(CC)S(=O)(=O)c1ccc(C(=O)Nc2cc3oc4ccccc4c3cc2OC)cc1 | 8.8 | 11.0* | 2.0 | 51.4* | 0.7 | -5.3
Cn1cc(/C=C2\SC(=O)N(c3ccc(O)cc3)C2=O)c2ccccc21 | 21.4 | 8.7 | 0.1 | -9.0 | 0.2 | -0.4
CC(=O)Nc1ccc(NC(=O)c2ccc(COc3ccccc3)cc2)cc1 | 1.7 | 10.4* | 3.9 | 0.2 | -4.3 | -0.9
Cc1ccc(NC(=O)c2sc(N)nc2C)cc1 | 4.2 | 2.2 | -4.5 | 61.5* | -2.6 | -0.4
COc1ccc(C)cc1NC(=O)C(OC(=O)CNC(=O)c1cccc(F)c1)c1ccccc1 (stereo not given) | -0.8 | -16.4 | 4.4 | 72.0* | -5.4 | -1.1
CCN(CC)C(=O)c1[nH]cnc1C(=O)Nc1ccc(OC)cc1 | -3.9 | 0.3 | 0.5 | 65.4* | -2.2 | -0.2
Cc1cccc(NC(=S)NC(=O)C2CC2)c1 | nt | nt | nt | 7.6 | nt | nt
O=[N+]([O-])c1ccccc1/C=N/Nc1nccnc1Cl | -1.7 | 1.7 | 0.7 | 45.2 | -2.9 | 0.5
COc1cc(OC)c(OC)cc1/C=C1\CCC(C2CCCC2)C1=O (stereo not given) | 2.4 | 0.9 | -2.1 | 55.5* | -0.6 | -1.2
COc1cc(/C=C/C(=O)c2ccc(NS(=O)(=O)c3ccc(C)cc3)cc2)ccc1OC(F)F | 19.1 | 22.9* | 7.6 | 1.6 | 4.5 | -0.2
CCOC(=O)N1CCN(C(=O)C[C@@H]2C[C@]3(C(=O)OCC)CCC4=C3N(CCC4)C2=O)CC1 | 1.8 | nt | -3.5 | nt | -8.2 | 0.1
Cc1ccc2cc(C#N)c(N3CCCN(S(=O)(=O)c4ccccc4)CC3)nc2c1C | 3.2 | 11.1* | -27.3 | 4.8 | -13.1 | -1.3
Cc1ccc(-c2cc(O)cc3sc(=O)oc23)cc1C | 10.1 | 10.4* | 13.1 | 10.6 | 3.1 | 0.3
CCOc1ccccc1NC(=O)CSc1nnc2ccc(-c3cccnc3)nn12 | 0.9 | 1.3 | 1.3 | 49.5* | -0.2 | 0.4
CCC(C)(C)NC(=O)C(c1cccn1C)N(C(=O)Cn1nnc2ccccc21)c1ccc(OC)cc1 (stereo not given) | 0.8 | 10.7* | -2.8 | -2.6 | -1.9 | 0.2
Cc1nc(-c2ccc3c(c2)OCO3)cs1 | 0.4 | 1.7 | -1.1 | 9.1 | -1.1 | -0.2
Cc1ccccc1-c1nc(-c2ccc(NC(=O)c3ccc4c(c3)OCO4)cc2)no1 | 6.7 | 33.8* | 7.2 | 1.9 | -0.5 | -0.7
SMILES | rCAG RNA binder | NR3A LBD binder | ADAM10 inh | AHR activator | ADAM17 inh | KLK7 zymogen act
CC(=O)Nc1ccc(NC(=O)c2cc(-c3ccc(C)c(C)c3O)n[nH]2)cc1 | -4.6 | 39.0* | 9.5 | 1.0 | -1.0 | -0.3
CCCNc1nc(Nc2ccc(C)c(Cl)c2)c2cnn(C)c2n1 | 28.0 | -2.2 | -0.8 | 63.6* | -3.2 | -0.2
COC(=O)c1ccc(CN2CCc3ccccc32)cc1 | 9.8 | 3.8 | 0.1 | 4.4 | -1.5 | 0.2
COc1ccc(N=Nc2ccc3ccccc3c2)c(O)c1 | 2.2 | -8.0 | 1.3 | 48.7* | -0.8 | 0.2
CCOC(=O)c1cc2c(nc1N)CCCC2 | -2.1 | 0.5 | i | -0.1 | -192.2 | 4.6
CCOC(CN=c1nc(N(C)C)ss1)OCC | -0.8 | 22.3* | -7.6 | nt | 0.4 | -0.3
O=C(Nc1nnc(-c2cccs2)s1)c1cccc(F)c1 | -0.6 | -7.1 | 1.3 | 55.9* | -3.6 | -0.1
O=C(O)C1Nc2c(O)cc(Cl)c([N+](=O)[O-])c2C2C=CCC12 (stereo not given) | 100.6* | 4.6 | -8.0 | 2.2 | 0.2 | -0.4
COc1ccc(C(=O)N(Cc2ccco2)Cc2cc3cc(C)ccc3[nH]c2=O)cc1OC | 2.0 | 0.5 | -33.0 | 2.5 | -9.5 | 0.5
O=C(/C=C/c1ccccc1)Nn1c(-c2cccs2)nc2ccccc2c1=O | 12.2 | -14.8 | 9.7 | 12.4 | 1.3 | 0.7
CC(=O)c1cccc(NC(=O)CSCc2ccc(Br)cc2)c1 | -2.5 | 22.9* | -2.8 | -1.0 | -0.2 | 0.6
O=C(CCc1ccccc1Cl)NC1CCCN(c2ccc(C(F)(F)F)cn2)C1 (stereo not given) | -2.5 | -11.1 | -4.5 | 0.9 | -3.4 | 0.0
O=C(CSc1nc2nc(-c3cccs3)cc(C(F)(F)F)c2c(=O)[nH]1)Nc1c(F)c(F)c(F)c(F)c1F | 13.0 | 21.9* | -11.6 | 3.3 | -10.8 | -1.0
Nc1ccc(F)c(CN2CCN(c3ncc(Cc4ccccc4)cn3)CC2)c1 | 3.5 | nt | -9.0 | nt | -1.5 | 0.5
Cc1nn(-c2ccccc2)c2sc(C(=O)N3CCN(C(c4ccccc4)c4ccc(Cl)cc4)CC3)cc12 (stereo not given) | 9.8 | nt | -6.5 | nt | -2.1 | -0.6
O=C1CC(N(O)c2ccccc2)C(=O)N1Cc1ccccc1 (stereo not given) | 1.3 | -2.1 | 2.6 | 4.8 | -3.5 | 0.5
Cc1cccc(NC(=O)NCCc2c[nH]c3ccccc23)c1 | -0.5 | 8.5 | 7.9 | -4.4 | 1.6 | -0.1
Cc1nn(-c2ccccc2)c2c1C(O)CC(C)(C)C2 (stereo not given) | 0.5 | 0.6 | -5.5 | 2.6 | -4.7 | -0.4
N#CC1=C(N)C(C#N)(C#N)[C@H](c2cccnc2)[C@H]2CN(C(=O)OCc3ccccc3)CC=C12 | -0.1 | 1.8 | -144.5 | 0.1 | -45.8 | 7.9
Cc1[nH]c(=O)c(C#N)c(C)c1CCC(=O)NCc1ccc(Cl)cc1 | -2.8 | -1.0 | -10.4 | 9.4 | -7.7 | -0.6
CCOc1cc(C)c(Cl)cc1S(=O)(=O)NCc1ccco1 | -2.3 | 19.6* | -0.8 | -0.6 | -4.1 | 0.1
Cc1cccc(NC(=O)c2ccc(Cl)c(NC(=O)c3ccncc3)c2)c1C | -0.8 | -0.1 | -11.6 | -1.1 | -4.1 | 0.8
O=c1cc(CN2CCN(Cc3ccccc3)CC2)c2ccc(O)c(O)c2o1 | 17.4 | 1.4 | -45.1 | -1.3 | -17.7 | -0.4
Nc1c(Cl)cnc(C(Cl)(Cl)Cl)c1Cl | -2.1 | 0.8 | -1.8 | 66.8* | -0.8 | -0.6

Screening data: PubChem, several laboratories
